Source: PubChem BioAssay (several laboratories)
A selection: hits, their analogues and other compounds. The true share with any hit is near 1.5%.
Efflux pump inh: inhibitors of Candida efflux pumps in yeast, primary screen, S. cerevisiae, Nile Red, multiplex; inhibition, % at 10 µM; S. cerevisiae Candida pump triplex; AID 485275, 2010; 330,000 compounds, 0.44% hits;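 active = plate passing quality check with inhibition over a set limit, or well fluorescence over plate mean plus 4 SD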;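 also: Nile Red retained in pooled yeast measured as flow cytometry median fluorescence; 0% = buffer negative control and 100% = Enniatin B positive control; higher means more Nile Red kept so more efflux inhibition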
NALP3 yeast inh: NALP3 inflammasome inhibitors in reconstituted yeast, primary screen, luminescence, uHTS; Yeast reconstituted NLRP3/ASC/caspase-1, beta-gal luminescence, 24 h; inhibition, % at 10 µM; 330,000 compounds, 0.39% hits; AID 2825, 2010;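 active = inhibition of 50% or more; inactive = inhibition below 50%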;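 also: plate controls were induced DMSO wells for no effect and uninduced yeast grown without galactose for full effect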
HDAC3 inhib: HDAC3 deacetylase inhibitors, primary screen, biochemical, fluorescence, cell-free homogeneous | Histone deacetylase 3 (Homo sapiens), O15379 | recombinant HDAC3, fluorogenic peptide/trypsin coupled | inhibition, % at 8.3 µM | 320,000 compounds, 0.15% hits | AID 2718, 2010; in the data active = inhibition above about 26%, passing the limit was not always enough; inconclusive = no clear call, values can overlap the other calls
Target sequence (O15379 whole entry, looked up): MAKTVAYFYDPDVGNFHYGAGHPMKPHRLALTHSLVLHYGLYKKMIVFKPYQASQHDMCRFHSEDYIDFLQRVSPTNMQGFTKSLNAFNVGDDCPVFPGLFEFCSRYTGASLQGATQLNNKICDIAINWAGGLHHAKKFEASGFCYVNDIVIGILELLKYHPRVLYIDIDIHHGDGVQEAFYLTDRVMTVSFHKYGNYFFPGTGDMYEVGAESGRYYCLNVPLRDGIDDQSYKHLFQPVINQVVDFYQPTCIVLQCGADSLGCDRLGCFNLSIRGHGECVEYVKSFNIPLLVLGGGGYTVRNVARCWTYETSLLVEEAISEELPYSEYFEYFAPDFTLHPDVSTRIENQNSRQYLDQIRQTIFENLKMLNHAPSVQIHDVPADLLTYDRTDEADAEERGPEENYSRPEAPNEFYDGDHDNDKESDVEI
PolyA inhibitor: polyadenylation inhibitors in yeast reporter cells, primary screen, luminescence, S. cerevisiae; 300,000 compounds, 0.02% hits; activity score, % at 12 µM; AID 1875, 2009; S. cerevisiae SKY197-pL101 polyadenylation reporter, beta-gal luminescence; efflux-impaired pdr1/pdr3 knockout yeast; score 100 = 6 SD above DMSO;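 active = lowest replicate activity score at least 50, where 100 means six control SD above control mean; inconclusive = lowest score under 50 but half or more replicates reach 50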;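 also: yeast exposed to compound for 9 h at 30 °C; higher score means more reporter readthrough which indicates perturbed polyadenylation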
GASC-1 inh: inhibitors of GASC-1 histone demethylase, primary screen, biochemical, fluorescence, DELFIA europium; GST-JMJD2C(1-420) H3K9me3 demethylation; 330,000 compounds, 0.069% hits; AID 2099, 2009; inhibition, % at 2.35 µM; Lysine-specific demethylase 4C (Homo sapiens), Q9H3R0;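 active = more than half of a compound's replicate wells show inhibition beyond 50%, single wells judged on their own value; inconclusive = some, but no more than half, of replicates pass 50% inhibition; inactive = no replicate passes 50% inhibition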;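 also: signal counts dimethyl H3K9 product captured on neutravidin plate; 0% = median of DMSO wells and 100% = 0.3 times that DMSO median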
NALP1 yeast inh: NALP1 inflammasome inhibitors in reconstituted yeast, colorimetric, S. cerevisiae, triplicate retest; AID 2071, 2009; 280,000 compounds, 0.61% hits; S. cerevisiae NALP1/ASC/caspase-1 growth, X-gal OD620, 72 h; inhibition, % at 10 µM; in the data active = inhibition mostly above about 24%, no sharp cut-off; inactive = mostly below about 32%
* hit, by the source's call; u = inconclusive; x = not tested or not shown.

SMILES | Efflux pump inh | NALP3 yeast inh | HDAC3 inhib | PolyA inhibitor | GASC-1 inh | NALP1 yeast inh
Cc1cccc(NC(=O)C2CCCN2C(=O)Oc2ccccc2)c1 (centres undefined) | -0.1 | 6.7 | -1.1 | 10.9 | -5.0 | 44.9*
COc1ccc(C2=NN(C(=O)CCC(=O)O)C(c3ccc([N+](=O)[O-])cc3)C2)cc1 (centres undefined) | -0.1 | 14.0 | 13.2 | -3.8 | -6.5 | -5.1
COc1ccc(C2CC(C)(c3ccc(OC)cc3)Nc3ccccc3N2)cc1 (centres undefined) | -0.1 | 29.9 | 11.1 | -13.6 | -0.9 | 9.0
Cc1[nH]c2ccccc2c1C(=O)CSc1ccc(Cl)cc1 | -0.1 | 17.3 | u | 1.8 | -13.8 | -2.2
O=C(O)Cc1ccc(NC(=O)Nc2ccc(Br)cc2)cc1 | -0.1 | 3.4 | -3.1 | 12.5 | -8.2 | 32.2*
CCOc1ccc(N2C(=O)CC(Sc3n[nH]c(-c4ccccc4)n3)C2=O)cc1 (centres undefined) | -0.2 | 12.0 | -6.7 | -12.4 | -7.3 | 36.9*
COc1cc2c(cc1OC)[C@@H](NC(=O)CCc1ccccc1)[C@H](OCc1ccccc1)C2 | -0.1 | x | x | x | x | x
Cc1cccc(C(=O)OCc2cncs2)c1 | -0.1 | 11.3 | -2.1 | 13.6 | 7.8 | 28.3
O=[N+]([O-])c1ccc(S(=O)(=O)c2ccccc2)nc1 | 1.6 | -31.6 | 0.8 | 2.0 | -10.1 | 20.7
CC(C)(C)NCC(=O)c1c[nH]c2ccccc12 | 0.0 | 5.4 | -3.8 | 4.1 | -21.0 | 29.9*
NC(=O)COc1cccc2cccnc12 | -0.1 | 7.4 | 6.4 | 17.6 | 73.6* | 1.8
COc1ccccc1NC(=O)CSC(N)=O | 0.0 | 12.2 | 63.1* | -18.1 | 0.6 | 11.4
COc1ccc(CCN(C)C2CC(=O)N(c3ccccc3)C2=O)cc1OC (centres undefined) | 0.0 | 3.6 | -1.0 | 12.3 | 2.9 | 56.0*
Cc1cccc(-c2cc(C(=O)Nc3sc(C)c(C)c3C(N)=O)c3ccccc3n2)c1 | 0.0 | 10.2 | -0.4 | -2.9 | 17.4 | 11.4
COc1c(C(CC(C)C)OC(C)=O)ccc2c1C(=O)OCc1cc(C)cc(O)c1O2 (centres undefined) | 0.2 | 4.2 | 33.9* | 8.3 | 77.9 | -6.2
C=CC[C@H](CC(=O)N(CCO)Cc1ccccc1)C(=O)N[C@H](COC(=O)[C@@H](CC=C)Cc1ccc(F)cc1)Cc1ccccc1 | 0.1 | 16.3 | 33.2* | x | 4.5 | x
Cc1ccc(S(=O)(=O)Nc2cccc3cccnc23)c([N+](=O)[O-])c1 | 0.0 | 33.5 | x | 72.4* | 0.1 | -7.1
COc1ccccc1NC(=S)N1CCN(c2cccc(C)c2C)CC1 | 0.1 | -4.0 | 4.1 | 21.5 | 9.8 | -5.1
CC(O)CNc1nc2ccccc2n1CC(=O)NC12CC3CC(CC(C3)C1)C2 (centres undefined) | -0.1 | 6.5 | 5.6 | 26.7 | 51.4* | 10.1
O=C(O)c1cccnc1SC1CC(=O)N(Cc2ccccc2)C1=O (centres undefined) | 0.0 | 4.3 | 15.4 | -7.8 | -3.3 | 0.6
CC(C)CCCCCCNC(=S)Nc1ccc(S(=O)(=O)N2CCOCC2)cc1 | 2.5 | 10.7 | 29.4* | 0.3 | 10.9 | 10.2
CC12CCC(C(=O)OC3CCCCC3)(OC1=O)C2(C)C (centres undefined) | 0.0 | 25.2 | 4.6 | -7.4 | 3.1 | 6.3
O=C(O)C1=C[C@H](c2ccc(C(F)(F)F)cc2)C[C@H](OCc2ccc(CO)cc2)O1 | 0.2 | 13.3 | 2.4 | -20.8 | -8.7 | 22.0*
O=C(O)c1cccnc1SC1CC(=O)N(CCc2ccccc2)C1=O (centres undefined) | 0.0 | 3.0 | -6.0 | 2.4 | -2.7 | 39.7*
O=S(=O)(Nc1ccc2c(c1)OCCO2)c1cccc2nsnc12 | 0.1 | 16.8 | 13.8 | 9.0 | 11.5 | 31.2*
SMILES | Efflux pump inh | NALP3 yeast inh | HDAC3 inhib | PolyA inhibitor | GASC-1 inh | NALP1 yeast inh
Clc1ccc(OCCCNCc2ccccc2)c2ccccc12 | 0.3 | 32.0 | -0.8 | -9.6 | 3.6 | 50.1*
CC(=O)Nc1ccccc1OCC(=O)NC(C)c1ccccc1 (centres undefined) | 0.1 | -12.2 | -1.5 | 14.9 | 18.4 | 21.3
O=C(NCc1ccccc1F)c1ccncc1 | 0.0 | 20.6 | 1.8 | 3.5 | -12.9 | 19.3
CO[C@H]1C[C@@H]2CC[C@@H](C)[C@@](O)(O2)C(=O)C(=O)N2CCCC[C@H]2C(=O)O[C@H]([C@H](C)C[C@@H]2CC[C@@H](O)[C@H](OC)C2)CC(=O)[C@H](C)C=C(C)[C@@H](O)[C@@H](OC)C(=O)[C@H](C)C[C@H](C)C=CC=CC=C1C | x | x | x | x | x | 65.5*
Cc1ccc(/C(N)=N/OC(=O)Oc2ccccc2)cc1 | -0.1 | -5.4 | -5.7 | -1.5 | 1.4 | -9.9
Cc1nnn(C23CC4CC(CC(CC(=O)Nc5cccc(F)c5)(C4)C2)C3)n1 | 0.0 | 6.3 | 5.2 | 21.6 | -0.6 | 28.9*
CC(C)C(=O)Nc1cccc(-c2nc3ccccc3c(=O)o2)c1 | -0.1 | 23.4 | -0.8 | 5.9 | 0.5 | 3.5
O=C(Cc1cc2ccccc2o1)NCc1ccc(F)cc1 | 0.0 | 25.4 | -1.5 | 2.4 | -4.0 | 26.9
COC(=O)Cc1ccc(NC(=O)c2ccc(Br)o2)cc1 | 0.0 | 19.9 | -2.0 | -1.5 | -3.3 | -3.6
CC1CCc2cc(F)cc3c(=O)c(C(=O)O)cn1c23 (centres undefined) | -0.1 | 11.0 | 3.9 | 14.1 | 51.7 | 102.3*
CSc1ccc(CN(C)CC(=O)Nc2ccc(NC(C)=O)cc2)cc1 | -0.2 | 2.6 | -9.1 | -0.4 | -3.7 | 22.3
Cc1cc(OC(=O)C(C)(C)C)c([N+](=O)[O-])c(=O)[nH]1 | -0.1 | 16.5 | -1.9 | 9.6 | 2.4 | 33.9*
Cc1cc(OCC(=O)Nc2nnc(C3CC3)s2)ccc1C(C)C | 0.2 | 3.8 | x | x | x | x
COC(=O)C1=C(C)N(CCc2cc(OC)c(OC)c(OC)c2)C(=O)N[C@H]1c1cccs1 | -0.1 | 12.5 | 4.4 | 9.1 | 56.1* | 22.0
O=C(CCCCCNC(=S)Nc1ccccc1)C[N+](=O)[O-] | -0.2 | -14.5 | 28.8* | -13.8 | -1.8 | -9.9
CCOC(=O)c1sc(NC(=O)c2ccc(S(=O)(=O)N(C)C)cc2)cc1C | -0.1 | -10.0 | 10.9 | 3.6 | -19.9 | 40.7*
CC(C)NC(=O)CC(c1ccccc1)c1cc(Br)ccc1O (centres undefined) | -0.1 | 0.8 | 0.3 | -9.1 | -46.2 | 40.5*
CC(Cc1ccccc1)NC(=O)c1cc([N+](=O)[O-])ccc1Cl (centres undefined) | -0.1 | 16.9 | -3.1 | -0.5 | 37.7 | 35.9*
COc1ccc2c(O)c(-c3c(C)cc(C)cc3C)c(=O)[nH]c2c1 | 0.3 | 29.3 | -12.2 | 15.8 | -0.9 | x
CC1CCN(CCOc2ccc(OCc3ccccc3)cc2)CC1 | 0.0 | 34.8 | 3.8 | -4.6 | 3.4 | 49.3*
CC(C)CC1Nc2ncnc(N3CCN(c4ccccc4)CC3)c2N(Cc2ccccc2)C1=O (centres undefined) | 0.0 | 8.4 | 0.4 | 83.6* | 1.7 | x
